This is an account of results in PubChem BioAssay.

Activity calls are given as the source filed them.

Assay [1] can be described thus: small molecules captured by biotinylated probe aFSTL3 – biochemical, small-molecule microarray, fluorescence 635/667, stem cell growth factor project, primary screen (AID 1064).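 Note: measures binding of the biotinylated anti-FSTL3 antibody to printed compounds.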 The note with it: higher = more signal.
Assay [2] can be described thus: binders from COS7 lysate, DM2A8 probe, primary screen, torsin A project, cell lysate, small-molecule microarray, fluorescence 635/667 (AID 1065). The note with it: higher = more signal, COS7 lysate expressing mutant human TOR1A.
Assay [3] can be described thus: small molecules captured by biotinylated probe aFGF2 – biochemical, small-molecule microarray, fluorescence 635/667, stem cell growth factor project, primary screen (AID 1067).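 Note: measures binding of biotinylated aFGF2 protein to printed compounds on slides; z-score merges feature fluorescence and signal-to-noise across triplicate slides.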 The note with it: higher = more signal.
Assay [4] in a line: small molecules captured by biotinylated probe aFGF10 – biochemical, small-molecule microarray, fluorescence 635/667, stem cell growth factor project, primary screen (AID 1071).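 Note: score merges 667 nm spot intensity and signal to noise from triplicate slides.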 Particulars: higher = more signal.
Assay [5] deals with Neurogenic locus notch homolog protein 2 (Homo sapiens) (UniProt Q04721). Kind of assay: small molecules binding Notch2 protein – biochemical, small-molecule microarray, 635 nm fluorescence, stem cell growth factors, primary screen (AID 1073). Particulars: higher = more signal.
Sequence of Neurogenic locus notch homolog protein 2 (Homo sapiens) (Q04721 whole entry, looked up, canonical isoform): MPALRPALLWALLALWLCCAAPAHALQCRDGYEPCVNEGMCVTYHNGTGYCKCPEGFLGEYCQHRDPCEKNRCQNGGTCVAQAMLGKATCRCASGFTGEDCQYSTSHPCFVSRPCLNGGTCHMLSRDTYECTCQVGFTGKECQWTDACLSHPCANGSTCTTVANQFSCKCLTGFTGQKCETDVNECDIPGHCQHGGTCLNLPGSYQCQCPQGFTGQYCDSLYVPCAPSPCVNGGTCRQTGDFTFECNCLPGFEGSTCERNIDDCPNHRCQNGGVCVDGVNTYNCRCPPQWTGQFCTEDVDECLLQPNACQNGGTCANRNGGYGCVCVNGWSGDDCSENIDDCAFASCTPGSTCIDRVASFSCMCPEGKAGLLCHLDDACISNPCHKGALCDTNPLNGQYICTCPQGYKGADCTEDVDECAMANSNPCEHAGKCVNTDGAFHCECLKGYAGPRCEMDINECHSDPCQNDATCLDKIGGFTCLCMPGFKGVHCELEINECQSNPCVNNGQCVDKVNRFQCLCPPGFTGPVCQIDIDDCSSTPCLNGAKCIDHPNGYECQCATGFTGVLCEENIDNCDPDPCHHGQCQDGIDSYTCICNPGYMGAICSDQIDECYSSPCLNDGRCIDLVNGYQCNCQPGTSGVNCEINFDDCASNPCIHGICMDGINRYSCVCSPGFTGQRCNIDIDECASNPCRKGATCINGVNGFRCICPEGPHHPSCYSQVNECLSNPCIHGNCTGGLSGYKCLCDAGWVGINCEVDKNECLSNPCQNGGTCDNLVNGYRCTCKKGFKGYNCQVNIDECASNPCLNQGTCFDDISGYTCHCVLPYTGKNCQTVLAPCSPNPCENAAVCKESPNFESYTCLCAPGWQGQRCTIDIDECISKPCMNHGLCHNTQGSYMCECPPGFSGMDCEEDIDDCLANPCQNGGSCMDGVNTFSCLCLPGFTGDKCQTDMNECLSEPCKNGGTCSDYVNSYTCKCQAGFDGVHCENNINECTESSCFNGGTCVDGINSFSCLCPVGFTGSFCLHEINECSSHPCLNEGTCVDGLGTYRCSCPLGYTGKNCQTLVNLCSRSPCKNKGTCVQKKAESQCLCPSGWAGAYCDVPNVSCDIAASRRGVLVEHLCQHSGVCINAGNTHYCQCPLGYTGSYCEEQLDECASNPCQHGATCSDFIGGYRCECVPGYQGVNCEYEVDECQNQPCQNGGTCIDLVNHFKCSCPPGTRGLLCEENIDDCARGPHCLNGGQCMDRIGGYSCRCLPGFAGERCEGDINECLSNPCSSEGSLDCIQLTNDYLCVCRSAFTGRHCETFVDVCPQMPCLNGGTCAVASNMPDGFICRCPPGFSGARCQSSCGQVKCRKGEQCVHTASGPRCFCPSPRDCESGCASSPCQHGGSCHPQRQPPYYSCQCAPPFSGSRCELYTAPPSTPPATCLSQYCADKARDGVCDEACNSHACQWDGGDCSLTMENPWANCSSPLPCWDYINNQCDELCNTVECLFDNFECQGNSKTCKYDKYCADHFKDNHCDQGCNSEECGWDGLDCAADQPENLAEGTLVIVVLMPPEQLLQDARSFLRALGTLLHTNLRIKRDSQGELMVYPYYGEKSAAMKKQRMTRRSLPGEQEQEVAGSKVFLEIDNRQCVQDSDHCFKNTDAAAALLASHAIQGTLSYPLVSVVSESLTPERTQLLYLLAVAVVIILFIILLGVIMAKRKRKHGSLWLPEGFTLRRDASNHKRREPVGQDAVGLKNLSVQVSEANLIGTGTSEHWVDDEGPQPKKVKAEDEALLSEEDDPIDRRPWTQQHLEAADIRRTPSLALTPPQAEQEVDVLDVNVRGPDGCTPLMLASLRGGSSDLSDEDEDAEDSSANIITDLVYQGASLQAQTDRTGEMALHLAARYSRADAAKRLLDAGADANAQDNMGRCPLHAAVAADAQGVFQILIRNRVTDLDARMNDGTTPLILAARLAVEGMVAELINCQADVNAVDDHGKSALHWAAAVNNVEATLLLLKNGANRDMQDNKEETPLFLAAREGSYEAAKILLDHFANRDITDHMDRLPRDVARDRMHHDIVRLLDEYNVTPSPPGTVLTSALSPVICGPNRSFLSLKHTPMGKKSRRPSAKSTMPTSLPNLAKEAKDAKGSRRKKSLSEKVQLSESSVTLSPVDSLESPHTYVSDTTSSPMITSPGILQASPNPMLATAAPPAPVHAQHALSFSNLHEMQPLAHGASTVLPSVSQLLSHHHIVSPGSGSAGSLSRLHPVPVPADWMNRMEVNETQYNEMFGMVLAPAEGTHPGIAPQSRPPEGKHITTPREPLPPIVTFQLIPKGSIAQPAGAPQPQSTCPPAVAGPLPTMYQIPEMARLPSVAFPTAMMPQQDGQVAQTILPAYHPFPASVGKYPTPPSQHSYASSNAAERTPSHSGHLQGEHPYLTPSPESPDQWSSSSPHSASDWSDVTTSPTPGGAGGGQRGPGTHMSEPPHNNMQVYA
The target in assay [6] is Pro-neuregulin-1, membrane-bound isoform (Homo sapiens) (UniProt Q02297). Briefly: small molecules binding neuregulin-1 protein – biochemical, small-molecule microarray, fluorescence 635/667, psychiatric disease protein project, primary screen (AID 1075).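 Note: score combines 667 nm spot fluorescence with signal to noise.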 The note with it: NRG1 binding, 635 nm fluorescence, higher = more signal.
Sequence of Pro-neuregulin-1, membrane-bound isoform (Homo sapiens) (Q02297 whole entry, looked up, the tested form may be a part, canonical isoform): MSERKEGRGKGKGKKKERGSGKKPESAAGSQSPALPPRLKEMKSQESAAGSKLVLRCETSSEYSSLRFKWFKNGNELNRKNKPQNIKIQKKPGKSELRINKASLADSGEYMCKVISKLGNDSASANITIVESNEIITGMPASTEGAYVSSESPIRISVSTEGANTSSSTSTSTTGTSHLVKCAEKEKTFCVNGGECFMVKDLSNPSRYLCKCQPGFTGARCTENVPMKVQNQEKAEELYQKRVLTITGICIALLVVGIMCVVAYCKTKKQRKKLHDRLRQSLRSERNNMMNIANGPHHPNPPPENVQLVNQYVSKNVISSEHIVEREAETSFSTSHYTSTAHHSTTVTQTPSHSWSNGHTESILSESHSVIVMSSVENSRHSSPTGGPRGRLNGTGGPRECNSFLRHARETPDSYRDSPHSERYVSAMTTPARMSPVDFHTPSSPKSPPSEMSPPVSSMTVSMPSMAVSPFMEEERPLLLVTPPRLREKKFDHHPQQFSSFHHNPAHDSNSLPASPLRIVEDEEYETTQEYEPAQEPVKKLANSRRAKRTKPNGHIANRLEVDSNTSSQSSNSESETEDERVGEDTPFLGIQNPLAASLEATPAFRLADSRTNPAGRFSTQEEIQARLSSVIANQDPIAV
Assay [7] concerns Neuregulin-1 EGF-like domain. Briefly: small molecules binding NRG1 EGF domain – biochemical, small-molecule microarray, 635 nm fluorescence, primary screen (AID 1081).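 Note: binding of the protein to compounds printed on small-molecule microarray slides.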 Particulars: higher = more signal.
A short description of assay [8]: FRG1 expression reporter modulators in myotubes – cell-based, C2C12 myotubes, firefly/Renilla luciferase, luminescence, FRG1 inhibition for FSHD, primary screen (AID 1084). Particulars: FRG1 promoter luciferase, higher = more signal, called active from +8 up or from −8 down.
Assay [9] is described as follows: small molecules captured by biotinylated probe aFST – biochemical, small-molecule microarray, fluorescence 635/667, stem cell growth factor project, primary screen (AID 1086).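 Note: score merges 667 nm fluorescence with signal-to-noise of each printed compound spot.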 Particulars: higher = more signal.
A short description of assay [10]: binders of probe aHhip on microarray, primary screen, stem cell growth factor project, biochemical, small-molecule microarray, fluorescence 635/667 (AID 1087).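 Note: score merges spot fluorescence at 667nm with spot signal to noise ratio.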 The note with it: higher = more signal.
Assay [11] concerns PRMT1 (protein arginine N-methyltransferase 1). Kind of assay: small molecules binding arginine methyltransferase PRMT1 – biochemical, small-molecule microarray, 635 nm fluorescence, primary screen (AID 1088).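 Note: binding of Prmt1 protein to compounds spotted on small-molecule microarray slides.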 The note with it: higher = more signal.
Assay [12] is described as follows: growth effects on S. cerevisiae YJM789 – YJM789 clinical isolate, OD600, 24 h, basal, primary screen (AID 1089).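 Note: growth of clinical yeast isolate S. cerevisiae YJM 789 seeded 1000 cells per well; test concentration not given here.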 The note with it: higher = more signal, called active from +8 up or from −8 down.
Assay [13] in a line: S. pombe growth modifiers, basal conditions – strain 972, OD600, 24 h, no modulator, primary screen (AID 1090).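 Note: basal condition with compound alone and no growth modifier present; test concentration not given here.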 Particulars: S. pombe 972 growth, higher = more signal, called active from +8 up or from −8 down.
A short description of assay [14]: budding yeast growth modifiers under rapamycin – strain BY4716, OD600, 96 h, primary screen (AID 1091). Note: test concentration not given here. Particulars: S. cerevisiae BY4716 + rapamycin, higher = more signal, called active from +8 up or from −8 down.
The target in assay [15] is Torsin-1A-interacting protein 2 (Homo sapiens) (UniProt Q8NFQ8). Kind of assay: small molecules binding lysate-expressed LULL1 – cell lysate, human LULL1 lysate, 635/667 nm fluorescence, primary screen (AID 1092).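 Note: probe is lysate of COS7 cells overexpressing human LULL1; score merges per-feature 667 nm fluorescence with signal-to-noise.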 The note with it: small-molecule microarray, hLULL1 lysate binding, 635 nm fluorescence; higher = more signal.
Sequence of Torsin-1A-interacting protein 2 (Homo sapiens) (Q8NFQ8 whole entry, looked up): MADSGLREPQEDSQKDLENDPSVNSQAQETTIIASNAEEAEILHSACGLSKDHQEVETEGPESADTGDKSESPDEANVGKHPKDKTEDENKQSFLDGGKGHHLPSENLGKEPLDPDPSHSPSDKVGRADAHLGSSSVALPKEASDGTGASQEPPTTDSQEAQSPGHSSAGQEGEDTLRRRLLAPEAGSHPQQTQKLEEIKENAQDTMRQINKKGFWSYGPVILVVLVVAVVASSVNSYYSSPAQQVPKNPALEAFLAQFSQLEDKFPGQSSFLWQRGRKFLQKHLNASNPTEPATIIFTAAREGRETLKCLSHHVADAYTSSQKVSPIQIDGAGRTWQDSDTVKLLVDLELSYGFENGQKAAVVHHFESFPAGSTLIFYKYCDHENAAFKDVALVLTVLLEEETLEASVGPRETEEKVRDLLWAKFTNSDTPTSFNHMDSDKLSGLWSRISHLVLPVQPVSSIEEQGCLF
Assay [16] is described as follows: optical density change of DRC41 E. coli – strain DRC41, OD650, 24 h, E. coli filamentation project, primary screen (AID 1093).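 Note: MC1000 strain lacking acrAB efflux and sulA so SOS filamentation is blocked; test concentration not given here.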 Particulars: E. coli DRC41 growth, higher = more signal, called active from +8 up or from −8 down.
Assay [17] is described as follows: probe aLefty2 binding to arrayed compounds – biochemical, biotinylated probe, 635/667 nm fluorescence, primary screen (AID 1094).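 Note: score merges spot fluorescence near 667 nm with spot signal-to-noise ratio.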 The note with it: small-molecule microarray, higher = more signal.
The test system of assay [18] is Noggin (protein binding on small-molecule microarray). Briefly: small molecules binding Noggin protein – biochemical, 635/667 nm fluorescence, primary screen (AID 1095).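 Note: score merges 667 nm feature fluorescence with signal to noise over triplicate slides.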 Particulars: 635 nm fluorescence, higher = more signal.
Assay [19] concerns the target Neurogenic locus notch homolog protein 3 (Homo sapiens) (UniProt Q9UM47). Briefly: small molecules binding NOTCH3 protein – biochemical, 635/667 nm fluorescence, primary screen (AID 1096). The note with it: small-molecule microarray, 635 nm fluorescence, higher = more signal.
A short description of assay [20]: probe aEGFR binding to arrayed compounds – biochemical, biotinylated probe, 635/667 nm fluorescence, primary screen (AID 1097).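 Note: probe is a biotinylated anti-EGFR antibody binding compounds printed on slides; score combines fluorescence near 667 nm and signal to noise of each spot.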 The note with it: small-molecule microarray, higher = more signal.

Consider `C=COC[C@@H]1CN2[C@@H](CC[C@@H](C)[C@@H]2c2ccc(Br)cc2)C(=O)O1`, for which the composite z-score is -0.154 in assay [1]; 0.436 in [2]; -0.158 in assay [3]; -0.134 in assay [4]; -0.898 in assay [5]; -0.0605 in [6]. The composite z-score is 0.673 in assay [7]; -0.171 in assay [9]; 0.643 in assay [10]; 0.217 in [11]; 0.0749 in assay [15]; -0.0769 in assay [17]. The values for the composite z-score in assay [18], in assay [19] and in assay [20] were -0.0482, -0.906 and -0.267, respectively. In addition, the z-score is 0.151 (inactive) in [8]; -0.872 (inactive) in assay [12]; -17.1 (active) in assay [13]; -0.61 (inactive) in [14]; -0.756 (inactive) in assay [16].
Consider `CC(C)CON=C1C[C@@H](O)[C@@H](O)[C@@H]2[C@@H]3C(=O)N(Cc4ccc5c(c4)OCO5)C(=O)[C@@H]3CC[C@H]12`, for which the composite z-score is -0.504 in assay [1]; -0.111 in assay [2]; -0.149 in assay [3]; 0.715 in assay [4]; 0.392 in assay [5]; 1.01 in assay [6]. In addition, the composite z-score is 1 in assay [7]; 0.0313 in [9]; -0.0645 in [10]; 1.31 in [11]; 2.33 in [15]; -0.2 in assay [17]. For the same molecule, the results for the composite z-score in assay [18], in [19] and in assay [20] were 1.38, 0.846 and -0.0697, respectively. The z-score was -0.261 (inactive) in [8]; 0.306 (inactive) in [12]; 0.754 (inactive) in assay [13]; 0.329 (inactive) in [14]; 0.396 (inactive) in assay [16].
As to `CCO[C@H](c1cc(OC)cc([N+](=O)[O-])c1OC)[C@H](C)C=CCC(=O)OC`, the composite z-score was -0.413 in assay [1]; 0.13 in assay [2]; -0.22 in assay [3]; -0.0567 in assay [4]; -0.3 in assay [5]; -0.264 in assay [6]. Besides, the composite z-score is -0.997 in [7]; -0.185 in assay [9]; -0.479 in assay [10]; 1.11 in assay [11]; -0.746 in [15]; -0.233 in assay [17]. The results for the composite z-score in assay [18], in assay [19] and in assay [20] were 0.927, 0.0565 and -0.123, respectively. Besides, the z-score in assay [8] is 0.157 (inactive); in assay [12], -0.57 (inactive); in [13] it was -1.18 (inactive); in assay [14], -0.187 (inactive); in [16] it was 0.545 (inactive).
For the molecule `CCCCC#C[C@@H]1C=C[C@H](Oc2cc(OC)c(OC)c(OC)c2)[C@@H](COC(=O)OCC)O1`, the composite z-score is -0.682 in assay [1]; -0.0561 in assay [2]; -0.116 in [3]; -0.0152 in assay [4]; -0.526 in assay [5]; -0.158 in assay [6]. Further, the composite z-score in assay [7] is -0.365; in [9], -0.311; in assay [10], 0.141; in assay [11], 0.314; in assay [15], -0.16; in assay [17] it was -0.209. Further, the composite z-score in [18] is 0.229; in assay [19], -0.208; in assay [20], -0.162. Further, the z-score in assay [8] was -0.214 (inactive); in assay [12], 0.635 (inactive); in assay [13], -2.19 (inactive); in assay [14] it was 0.398 (inactive); in [16], 0.934 (inactive).
Take `CC(C)CON=C1C[C@@H](O)[C@@H](O)[C@@H]2[C@@H]3C(=O)N(c4cccc(Oc5ccccc5)c4)C(=O)[C@@H]3CC[C@@H]12`: the composite z-score in assay [1] is -0.509; in [2], 0.14; in assay [3], -0.13; in assay [4], 0.206; in assay [5], 0.336; in assay [6] it was 0.61. Besides, the composite z-score in assay [7] was 1.1; in assay [9], -0.129; in [10] it was 0.0373; in [11], 1.4; in [15], 1.86; in assay [17], -0.131. Further, the composite z-score is 1.02 in assay [18], 0.046 in assay [19] and -0.109 in [20]. The z-score in assay [8] is -1.18 (inactive); in assay [12] it was -1.57 (inactive); in assay [13] it was 0.174 (inactive); in assay [14], -0.827 (inactive); in [16], -0.961 (inactive).
